Consider eight compounds from PubChem BioAssay (NCI).

Some test systems named below: NCI-H23 lung; NCI-H226 lung; NCI-H322M lung; HOP-62 NSCLC; NCI-H460 lung; HOP-92 NSCLC; NCI-H522 lung; A549/ATCC NSCLC; 786-0 renal; DU-145 prostate; K-562 leukemia; MALME-3M melanoma; MDA-MB-231 breast; RXF 393 renal; SF-268 CNS; SF-295 CNS; SF-539 CNS; UACC-257 melanoma; M14 melanoma; COLO 205 colon.
Common to all, as to test: NCI-60 one-dose screen, 48 h (100 = growth as untreated, 0 = no growth, -100 = all killed)
Conditions in all cases: 10 µM unless noted

Compounds without any hit were thinned out: in the full panel of roughly 83,000, 20% have a hit.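 Note: values are percent growth. 100 is the growth of untreated cells, values between 100 and 0 indicate rising inhibition; between -100 and 0 indicates cell death.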 Values without a mark were called inactive. Calls of active or inactive are those of the source. The calls were made as follows: active = growth percent below 10; inactive = the rest.

Regarding `O=C(CSc1nnc(-c2cc(-c3ccc(Cl)cc3)nc3ccccc23)n1-c1ccccc1)Nc1ccc(Cl)cc1`, the growth with NCI-H23 lung was 99.7%; in the assay with NCI-H226 lung it was 95%; with NCI-H322M lung, 102%; in the assay with HOP-62 NSCLC, 114%; in the assay on NCI-H460 lung it was 100%; with HOP-92 NSCLC, 111%. In addition, the growth in the assay on NCI-H522 lung was 93.4%; in the assay on A549/ATCC NSCLC, 96.2%; in the assay with 786-0 renal, 96.8%; in the assay with DU-145 prostate it was 107%; in the assay on K-562 leukemia it was 85.1%; with MALME-3M melanoma, 107%. For the same compound, the growth in the assay on MDA-MB-231 breast was 89.7%; in the assay on RXF 393 renal it was 118%; in the assay with SF-268 CNS, 94%; in the assay on SF-295 CNS, 99.5%; with SF-539 CNS it was 111%; in the assay on UACC-257 melanoma, 96.2%. Also, the growth with M14 melanoma was 109%.
Take `COc1ccc(C2=NN3C(C2)c2cc(Br)ccc2OC3c2ccncc2)cc1` (configuration not stated): the growth in the assay on NCI-H23 lung is 81.8%; with NCI-H226 lung it was 92.7%; with NCI-H322M lung, 76.4%; in the assay on HOP-62 NSCLC, 79.9%; with NCI-H460 lung, 59.4%; in the assay with NCI-H522 lung, 60%. The growth in the assay with A549/ATCC NSCLC is 71.7%; in the assay with 786-0 renal, 92.6%; with COLO 205 colon, 110%; in the assay on DU-145 prostate, 96.4%; with K-562 leukemia, 74.8%; in the assay with MALME-3M melanoma, 94%. In addition, the growth in the assay on MDA-MB-231 breast is 85%; in the assay with RXF 393 renal it was 95.4%; with SF-268 CNS it was 66.2%; with SF-295 CNS, 86.5%; in the assay on SF-539 CNS it was 86.2%; in the assay with UACC-257 melanoma, 86.2%. Further, the growth in the assay with M14 melanoma is 86.8%.
With `C=C1C(=O)O[C@H]2[C@H]1CC/C(COC(=O)NCc1ccc(Cn3c(=O)sn(CCCC)c3=O)cc1)=C\CC[C@@]1(C)O[C@@H]21`, the growth with NCI-H23 lung was 80.8%; in the assay on NCI-H226 lung, 78.5%; in the assay on NCI-H322M lung, 105%; in the assay with HOP-62 NSCLC it was 91.6%; with NCI-H460 lung, 95.4%; with NCI-H522 lung it was -55.8% (active). Further, the growth is 93.5% in the assay on A549/ATCC NSCLC; 41.8% in the assay with 786-0 renal; -25% (active) in the assay on COLO 205 colon; 20.2% in the assay on DU-145 prostate; 0.885% (active) in the assay on K-562 leukemia; -24.1% (active) with MALME-3M melanoma. The growth with MDA-MB-231 breast is 38.4%; in the assay with RXF 393 renal, 33.5%; in the assay with SF-268 CNS it was 82.4%; in the assay with SF-295 CNS it was 101%; with SF-539 CNS it was 59.6%; in the assay with UACC-257 melanoma, 50.8%. For the same compound, in the assay with M14 melanoma, the growth was 6.26% (active).
In the case of `Cc1csc(Nc2nc(-c3cccc(Cl)c3)nc(C(Cl)(Cl)Cl)n2)n1`, the growth is 79% in the assay on NCI-H23 lung; 95.6% in the assay with NCI-H226 lung; -23.1% (active) in the assay with NCI-H322M lung; 20.3% in the assay on HOP-62 NSCLC; 9.9% (active) in the assay with NCI-H460 lung; 83.6% in the assay on NCI-H522 lung. Moreover, the growth in the assay with A549/ATCC NSCLC was 1.73% (active); with 786-0 renal, 59.5%; with COLO 205 colon, -38.6% (active); with DU-145 prostate, -30.4% (active); in the assay on K-562 leukemia, 65.6%; in the assay with MALME-3M melanoma, 102%. In addition, the growth in the assay with MDA-MB-231 breast was 9.88% (active); in the assay with RXF 393 renal, -2.8% (active); in the assay with SF-268 CNS it was 65.8%; with SF-295 CNS, 34.1%; with SF-539 CNS it was 34%; in the assay on UACC-257 melanoma it was 36.2%. Further, the growth in the assay with M14 melanoma was 88.3%.
As to `CC1(C)CC[C@]2(CO)CC[C@]3(C)[C@H](CC[C@@H]4[C@@]5(C)CC[C@H](O)C(C)(C)[C@@H]5CC[C@]43C)[C@H]2[C@H]1O`, the growth in the assay with NCI-H23 lung was 87.1%; in the assay with NCI-H226 lung, 79.1%; in the assay with NCI-H322M lung it was 69.2%; in the assay on HOP-62 NSCLC, 54.6%; with NCI-H460 lung, 21%; in the assay with HOP-92 NSCLC, 105%. The growth is 84.8% in the assay with NCI-H522 lung; 56.8% in the assay with A549/ATCC NSCLC; 79.3% in the assay with 786-0 renal; 77.7% in the assay on DU-145 prostate; 83.9% in the assay with K-562 leukemia; 78.1% in the assay on MALME-3M melanoma. In addition, the growth in the assay with MDA-MB-231 breast is 26.5%; in the assay on RXF 393 renal, 61.1%; in the assay with SF-268 CNS, 83.7%; in the assay with SF-295 CNS, 86.4%; with SF-539 CNS, 12.8%; in the assay with UACC-257 melanoma, 104%. Also, the growth with M14 melanoma is 99.7%.
In the case of `Nc1ncc(-c2ccc3ncnc(N4CCc5cc(F)c(Cl)cc54)c3c2)cc1C=O`, the growth was 31.6% in the assay on NCI-H23 lung; 37.2% in the assay with NCI-H226 lung; 2.51% (active) in the assay with NCI-H322M lung; 15.2% in the assay with HOP-62 NSCLC; 11.8% in the assay on NCI-H460 lung; -22.8% (active) in the assay on HOP-92 NSCLC. In addition, the growth with NCI-H522 lung is 26.7%; in the assay with A549/ATCC NSCLC, 7.18% (active); in the assay with 786-0 renal it was 8.62% (active); in the assay on DU-145 prostate, 10.1%; in the assay on K-562 leukemia, 35.5%; in the assay on MALME-3M melanoma it was -15.5% (active). The growth is 26.4% in the assay with MDA-MB-231 breast; -35% (active) in the assay on RXF 393 renal; 18.1% in the assay on SF-268 CNS; 6.94% (active) with SF-295 CNS; 12.1% in the assay on SF-539 CNS; 24.6% in the assay with UACC-257 melanoma. In the assay on M14 melanoma, the growth is 19%.
In the case of `CCOC(=O)c1cnc2sc(-c3ccc(OC)cc3)nc2c1Cl`, the growth in the assay with NCI-H23 lung was 82%; in the assay on NCI-H226 lung, 99.2%; with NCI-H322M lung it was 89.2%; with HOP-62 NSCLC, 112%; in the assay on NCI-H460 lung, 100%; in the assay with NCI-H522 lung it was 97.8%. For the same compound, the growth is 106% in the assay with A549/ATCC NSCLC; 115% in the assay on 786-0 renal; 123% in the assay with COLO 205 colon; 96.3% in the assay on DU-145 prostate; 107% in the assay on K-562 leukemia; 76.3% with MALME-3M melanoma. The growth is 101% in the assay on MDA-MB-231 breast; 101% with RXF 393 renal; 103% in the assay with SF-268 CNS; 105% in the assay with SF-295 CNS; 104% in the assay on SF-539 CNS; 101% in the assay with UACC-257 melanoma. For the same compound, in the assay with M14 melanoma, the growth is 79.1%.
In the case of `COc1cc2cc(Oc3ccc(NC(=O)Nc4ccc(Cl)c(Cl)c4)cc3)c(C)nc2cc1OCCN1CCCCC1`, the growth with NCI-H23 lung was 107%; in the assay with NCI-H226 lung it was 77.7%; with NCI-H322M lung, 104%; with HOP-62 NSCLC, 107%; with NCI-H460 lung it was 102%; in the assay with HOP-92 NSCLC, 75.1%. The growth was 102% with NCI-H522 lung; 86.9% with A549/ATCC NSCLC; -70% (active) with 786-0 renal; 97% with DU-145 prostate; -35.7% (active) in the assay on K-562 leukemia; 13.9% in the assay with MALME-3M melanoma. Besides, the growth is 91.4% in the assay with MDA-MB-231 breast; 73.7% with RXF 393 renal; 92% in the assay with SF-268 CNS; 99.1% in the assay with SF-295 CNS; 86.8% with SF-539 CNS; 93.6% with UACC-257 melanoma. The growth in the assay on M14 melanoma was -33.4% (active).
